Two sequences from publication PMC7862700, “An all-to-all approach to the identification of sequence-specific readers for epigenetic DNA modifications on cytosine” can be followed below.

What all share (experiment): DAPPL (digital affinity profiling via proximity ligation, sequencing); 10 mM Tris-HCl pH 7.5, 50 mM NaCl, 1 mM DTT, 4% glycerol, room temperature, 30 min; GST-TFs on glutathione beads, 16-mer random dsDNA library, 0.1% formaldehyde crosslink after washing; high values mean tight binding
One assay deals with T1, FLI1 (Homo sapiens, UniProt Q01543 1-452).
T1 sequence: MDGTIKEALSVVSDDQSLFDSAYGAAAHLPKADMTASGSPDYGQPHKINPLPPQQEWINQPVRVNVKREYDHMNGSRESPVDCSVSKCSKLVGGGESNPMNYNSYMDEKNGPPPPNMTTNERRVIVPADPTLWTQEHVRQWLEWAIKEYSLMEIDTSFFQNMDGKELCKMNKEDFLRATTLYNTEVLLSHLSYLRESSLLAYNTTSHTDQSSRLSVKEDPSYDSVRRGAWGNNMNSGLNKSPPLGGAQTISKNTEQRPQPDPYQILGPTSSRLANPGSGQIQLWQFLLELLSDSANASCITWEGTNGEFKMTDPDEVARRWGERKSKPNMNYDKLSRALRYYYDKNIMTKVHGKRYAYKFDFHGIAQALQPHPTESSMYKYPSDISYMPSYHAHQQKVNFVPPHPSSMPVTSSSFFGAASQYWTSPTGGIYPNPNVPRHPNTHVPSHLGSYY
The conditions noted are these: protein: recombinant; tags: N-terminal GST; dsDNA, one strand shown. In short, it runs like this: (§1)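 Beads coated with glutathione captured GST-fused human transcription factors that had been expressed in yeast, and the factors were then given DNA barcodes and pooled with a tag-only sample. The pools were incubated with 200 nmole of a random double-stranded 16-mer DNA library in Tris/NaCl/DTT/glycerol buffer for 30 min at room temperature, washed, crosslinked with 0.1% formaldehyde and proximity-ligated with BsaI/T4 ligase at 37 °C for 1 h. PCR amplification and Illumina NextSeq500 sequencing came last. Binding signal is each hexamer's read frequency for a factor divided by its frequency for the tag-only sample.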

The next assay has as its target T2, ELK1 (Homo sapiens, UniProt P19419 1-428).
T2 sequence: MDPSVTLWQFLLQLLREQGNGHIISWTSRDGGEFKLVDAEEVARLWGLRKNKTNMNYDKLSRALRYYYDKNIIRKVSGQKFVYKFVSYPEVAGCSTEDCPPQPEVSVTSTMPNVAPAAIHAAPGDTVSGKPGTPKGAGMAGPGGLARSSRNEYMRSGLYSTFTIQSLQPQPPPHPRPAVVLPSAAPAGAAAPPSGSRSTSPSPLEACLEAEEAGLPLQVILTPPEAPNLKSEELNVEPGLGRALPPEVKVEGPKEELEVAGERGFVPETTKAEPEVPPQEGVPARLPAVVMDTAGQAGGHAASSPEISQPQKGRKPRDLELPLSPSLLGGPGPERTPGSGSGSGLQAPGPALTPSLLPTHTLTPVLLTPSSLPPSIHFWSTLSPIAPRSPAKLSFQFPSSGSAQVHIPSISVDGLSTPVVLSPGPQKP
The conditions noted are these: protein: recombinant; tags: N-terminal GST; dsDNA, one strand shown. In short, it runs like this:
as §1

The target in a further assay is T3, GABPA (Homo sapiens, UniProt Q06546 1-454).
T3 sequence: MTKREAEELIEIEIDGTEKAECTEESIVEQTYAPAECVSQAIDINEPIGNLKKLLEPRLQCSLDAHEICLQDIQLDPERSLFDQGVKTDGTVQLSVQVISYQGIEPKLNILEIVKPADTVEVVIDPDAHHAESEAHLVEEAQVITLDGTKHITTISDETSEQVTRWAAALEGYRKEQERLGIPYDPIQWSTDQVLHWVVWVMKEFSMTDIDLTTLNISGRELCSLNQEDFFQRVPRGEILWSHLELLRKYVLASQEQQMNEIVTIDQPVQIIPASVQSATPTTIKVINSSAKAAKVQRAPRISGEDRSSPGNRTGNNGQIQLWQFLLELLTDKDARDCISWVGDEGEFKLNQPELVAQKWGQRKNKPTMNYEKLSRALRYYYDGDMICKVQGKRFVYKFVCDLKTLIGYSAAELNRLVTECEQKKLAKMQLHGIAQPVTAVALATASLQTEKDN
Particulars: protein: recombinant; tags: N-terminal GST; dsDNA, one strand shown. In short, it runs like this: as §1

The target of the next assay is T4, ERG (Homo sapiens, UniProt P11308 1-479).
T4 sequence: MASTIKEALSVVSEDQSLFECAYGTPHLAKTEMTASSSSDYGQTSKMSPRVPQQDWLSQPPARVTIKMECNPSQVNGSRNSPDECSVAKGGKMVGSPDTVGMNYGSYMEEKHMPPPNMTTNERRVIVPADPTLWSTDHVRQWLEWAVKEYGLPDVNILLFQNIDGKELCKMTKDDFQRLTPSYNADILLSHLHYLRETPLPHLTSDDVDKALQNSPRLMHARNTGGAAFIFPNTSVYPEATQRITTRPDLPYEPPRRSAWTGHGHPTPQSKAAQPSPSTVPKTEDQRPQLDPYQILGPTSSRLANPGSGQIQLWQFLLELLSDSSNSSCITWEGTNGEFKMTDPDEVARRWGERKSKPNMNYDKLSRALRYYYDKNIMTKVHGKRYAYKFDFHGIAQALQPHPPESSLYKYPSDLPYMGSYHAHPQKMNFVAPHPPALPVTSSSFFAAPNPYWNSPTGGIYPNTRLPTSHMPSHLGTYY
Particulars: protein: recombinant; tags: N-terminal GST; dsDNA, one strand shown. In short, it runs like this: as §1

The target of another assay is ELF1 (Homo sapiens, UniProt P32519 1-619). The conditions noted are these: protein: recombinant; tags: N-terminal GST; dsDNA, one strand shown. In short, it runs like this: as §1
The next assay addresses SPIB (Homo sapiens, UniProt Q01892 1-262). The conditions noted are these: protein: recombinant; tags: N-terminal GST; dsDNA, one strand shown. In short, it runs like this: as §1
A further assay addresses T5, ELK3 (Homo sapiens, UniProt P41970 1-407).
T5 sequence: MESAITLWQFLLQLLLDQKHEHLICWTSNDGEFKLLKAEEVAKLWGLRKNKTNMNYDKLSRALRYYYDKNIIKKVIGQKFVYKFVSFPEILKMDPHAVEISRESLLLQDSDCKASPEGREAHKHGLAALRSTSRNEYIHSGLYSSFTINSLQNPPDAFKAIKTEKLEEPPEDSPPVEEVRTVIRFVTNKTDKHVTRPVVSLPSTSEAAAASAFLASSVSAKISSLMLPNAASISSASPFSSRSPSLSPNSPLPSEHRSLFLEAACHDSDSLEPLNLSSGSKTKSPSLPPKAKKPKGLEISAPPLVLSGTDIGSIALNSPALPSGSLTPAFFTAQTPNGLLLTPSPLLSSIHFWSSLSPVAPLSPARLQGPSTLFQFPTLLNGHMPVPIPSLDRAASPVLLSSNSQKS
The conditions noted are these: protein: recombinant; tags: N-terminal GST; dsDNA, one strand shown. In short, it runs like this: as §1

The next assay deals with ETV5 (Homo sapiens, UniProt P41161 1-510). The conditions noted are these: protein: recombinant; tags: N-terminal GST; dsDNA, one strand shown. In short, it runs like this: as §1
A further assay has as its target HSF1 (Homo sapiens, UniProt Q00613 1-529). Particulars: protein: recombinant; tags: N-terminal GST; chain copies: 3; dsDNA, one strand shown. In short, it runs like this:
as §1

Another assay has as its target T6, SPIC (Homo sapiens, UniProt Q8N5J4 1-248).
T6 sequence: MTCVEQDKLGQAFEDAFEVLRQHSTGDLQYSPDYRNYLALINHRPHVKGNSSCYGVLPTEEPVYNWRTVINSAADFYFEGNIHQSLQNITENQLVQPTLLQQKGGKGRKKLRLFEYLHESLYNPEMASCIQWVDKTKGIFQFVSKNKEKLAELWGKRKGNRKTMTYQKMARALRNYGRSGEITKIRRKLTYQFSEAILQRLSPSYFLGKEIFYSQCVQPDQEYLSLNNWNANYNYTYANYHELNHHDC
Particulars: protein: recombinant; tags: N-terminal GST; dsDNA, one strand shown. In short, it runs like this: as §1

In another assay the target is ELF4 (Homo sapiens, UniProt Q99607 1-663). Particulars: protein: recombinant; tags: N-terminal GST; dsDNA, one strand shown. In short, it runs like this: as §1
Another assay has as its target T7, ELK4 (Homo sapiens, UniProt P28324-2 1-405).
T7 sequence: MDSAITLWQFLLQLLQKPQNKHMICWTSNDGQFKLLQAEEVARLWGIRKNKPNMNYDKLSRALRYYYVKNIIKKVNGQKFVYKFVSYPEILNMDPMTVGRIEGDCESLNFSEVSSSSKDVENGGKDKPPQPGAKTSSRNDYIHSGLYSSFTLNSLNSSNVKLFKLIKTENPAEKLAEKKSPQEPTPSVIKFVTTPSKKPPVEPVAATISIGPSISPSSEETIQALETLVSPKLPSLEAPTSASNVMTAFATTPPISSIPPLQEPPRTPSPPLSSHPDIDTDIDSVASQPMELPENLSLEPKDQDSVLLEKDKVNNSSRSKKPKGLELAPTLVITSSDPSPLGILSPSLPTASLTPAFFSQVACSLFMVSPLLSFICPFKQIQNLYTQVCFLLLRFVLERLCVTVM
Particulars: protein: recombinant; tags: N-terminal GST; dsDNA, one strand shown. In short, it runs like this:
as §1

Another assay deals with T8, ELF3 (Homo sapiens, UniProt P78545 1-371).
T8 sequence: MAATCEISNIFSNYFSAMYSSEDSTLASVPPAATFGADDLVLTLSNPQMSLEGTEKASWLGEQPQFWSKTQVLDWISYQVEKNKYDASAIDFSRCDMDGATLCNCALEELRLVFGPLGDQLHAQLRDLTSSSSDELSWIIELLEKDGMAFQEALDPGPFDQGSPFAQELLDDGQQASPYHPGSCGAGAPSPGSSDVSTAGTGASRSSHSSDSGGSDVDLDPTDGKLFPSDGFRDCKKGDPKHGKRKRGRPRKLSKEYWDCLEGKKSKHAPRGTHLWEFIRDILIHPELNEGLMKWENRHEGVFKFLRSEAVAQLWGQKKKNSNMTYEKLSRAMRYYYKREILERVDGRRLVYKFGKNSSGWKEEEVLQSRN
Particulars: protein: recombinant; tags: N-terminal GST; dsDNA, one strand shown. In short, it runs like this: as §1

The next assay concerns the target CRX (Homo sapiens, UniProt O43186 1-299). Particulars: protein: recombinant; tags: N-terminal GST; dsDNA, one strand shown. In short, it runs like this: as §1
In the next assay the target is SPI1 (Homo sapiens, UniProt P17947 1-270). The conditions noted are these: protein: recombinant; tags: N-terminal GST; dsDNA, one strand shown. In short, it runs like this: as §1
The next assay concerns the target T9, FEV (Homo sapiens, UniProt Q99581 1-238).
T9 sequence: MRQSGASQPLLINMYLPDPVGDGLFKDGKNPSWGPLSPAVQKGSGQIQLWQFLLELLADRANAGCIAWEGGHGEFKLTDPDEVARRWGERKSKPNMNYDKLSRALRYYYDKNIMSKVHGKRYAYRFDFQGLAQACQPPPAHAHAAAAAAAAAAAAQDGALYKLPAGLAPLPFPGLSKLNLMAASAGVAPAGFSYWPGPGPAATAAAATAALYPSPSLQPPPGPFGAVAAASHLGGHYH
Particulars: protein: recombinant; tags: N-terminal GST; dsDNA, one strand shown. In short, it runs like this:
as §1

The next assay has as its target ETV1 (Homo sapiens, UniProt P50549 1-477). Particulars: protein: recombinant; tags: N-terminal GST; dsDNA, one strand shown. In short, it runs like this: as §1

CRX, sequence (O43186 whole entry): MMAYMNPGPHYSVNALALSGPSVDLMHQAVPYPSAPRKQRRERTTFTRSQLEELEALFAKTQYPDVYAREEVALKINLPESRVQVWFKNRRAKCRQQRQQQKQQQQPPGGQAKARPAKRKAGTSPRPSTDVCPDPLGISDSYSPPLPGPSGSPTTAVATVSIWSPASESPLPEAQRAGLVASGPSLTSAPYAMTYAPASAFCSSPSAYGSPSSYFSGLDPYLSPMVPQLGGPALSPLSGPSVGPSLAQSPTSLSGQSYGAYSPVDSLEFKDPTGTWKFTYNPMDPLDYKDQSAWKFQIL
ELF4, sequence (Q99607 whole entry): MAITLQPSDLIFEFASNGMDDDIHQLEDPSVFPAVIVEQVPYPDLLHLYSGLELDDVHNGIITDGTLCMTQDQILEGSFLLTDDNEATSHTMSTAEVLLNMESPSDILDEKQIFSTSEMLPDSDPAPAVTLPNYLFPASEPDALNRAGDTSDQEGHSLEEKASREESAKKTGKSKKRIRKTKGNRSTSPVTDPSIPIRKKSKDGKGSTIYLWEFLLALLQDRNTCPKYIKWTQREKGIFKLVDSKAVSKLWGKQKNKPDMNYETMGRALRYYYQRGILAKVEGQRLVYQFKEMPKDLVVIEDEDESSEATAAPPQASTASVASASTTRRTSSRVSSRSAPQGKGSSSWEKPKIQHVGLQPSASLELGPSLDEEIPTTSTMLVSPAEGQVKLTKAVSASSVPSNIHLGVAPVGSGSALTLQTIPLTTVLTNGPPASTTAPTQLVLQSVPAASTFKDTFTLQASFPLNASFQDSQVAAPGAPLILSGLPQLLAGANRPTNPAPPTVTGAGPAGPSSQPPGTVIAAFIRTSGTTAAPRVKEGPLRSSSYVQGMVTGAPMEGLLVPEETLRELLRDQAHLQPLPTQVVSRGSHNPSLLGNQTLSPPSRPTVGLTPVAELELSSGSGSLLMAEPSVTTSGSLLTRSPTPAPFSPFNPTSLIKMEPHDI
ELF1, sequence (P32519 whole entry): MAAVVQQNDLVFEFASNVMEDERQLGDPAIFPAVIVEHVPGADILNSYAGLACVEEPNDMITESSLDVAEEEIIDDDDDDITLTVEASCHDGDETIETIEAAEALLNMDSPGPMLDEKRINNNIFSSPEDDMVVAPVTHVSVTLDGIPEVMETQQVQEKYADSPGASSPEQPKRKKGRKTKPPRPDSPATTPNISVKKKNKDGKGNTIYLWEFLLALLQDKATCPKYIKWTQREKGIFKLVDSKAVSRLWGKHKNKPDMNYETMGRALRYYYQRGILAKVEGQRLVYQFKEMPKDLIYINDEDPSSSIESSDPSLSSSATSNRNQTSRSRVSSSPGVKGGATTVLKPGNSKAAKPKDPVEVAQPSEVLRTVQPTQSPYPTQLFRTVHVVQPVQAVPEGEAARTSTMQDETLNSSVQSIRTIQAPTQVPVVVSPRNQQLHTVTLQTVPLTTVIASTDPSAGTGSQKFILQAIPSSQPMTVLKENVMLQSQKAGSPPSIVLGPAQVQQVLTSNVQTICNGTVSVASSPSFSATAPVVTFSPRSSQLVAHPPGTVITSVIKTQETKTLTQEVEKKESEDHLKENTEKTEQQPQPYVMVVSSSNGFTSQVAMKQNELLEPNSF
ETV5, sequence (P41161 whole entry): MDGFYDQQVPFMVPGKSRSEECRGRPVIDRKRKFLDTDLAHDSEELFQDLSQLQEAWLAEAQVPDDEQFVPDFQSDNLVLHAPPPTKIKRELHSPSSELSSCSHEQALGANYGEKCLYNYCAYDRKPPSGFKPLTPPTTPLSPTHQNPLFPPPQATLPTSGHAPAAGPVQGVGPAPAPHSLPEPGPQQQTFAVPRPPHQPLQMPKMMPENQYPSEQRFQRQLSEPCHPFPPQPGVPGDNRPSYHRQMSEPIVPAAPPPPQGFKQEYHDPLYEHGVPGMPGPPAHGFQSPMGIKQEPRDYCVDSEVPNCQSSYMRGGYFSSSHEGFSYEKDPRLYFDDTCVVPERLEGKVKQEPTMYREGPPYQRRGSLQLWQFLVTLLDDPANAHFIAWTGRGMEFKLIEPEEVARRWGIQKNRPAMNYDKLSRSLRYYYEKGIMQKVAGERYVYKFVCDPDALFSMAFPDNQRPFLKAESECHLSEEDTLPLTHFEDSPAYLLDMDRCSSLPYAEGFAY
SPIB, sequence (Q01892 whole entry): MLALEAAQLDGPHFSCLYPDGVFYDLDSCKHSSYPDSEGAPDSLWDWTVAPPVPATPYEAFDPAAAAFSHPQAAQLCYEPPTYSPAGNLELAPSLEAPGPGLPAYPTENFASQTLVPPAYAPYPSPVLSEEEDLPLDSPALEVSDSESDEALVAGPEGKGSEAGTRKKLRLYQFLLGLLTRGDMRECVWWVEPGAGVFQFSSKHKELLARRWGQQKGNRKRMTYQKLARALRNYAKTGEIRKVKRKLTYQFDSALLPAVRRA
HSF1, sequence (Q00613 whole entry): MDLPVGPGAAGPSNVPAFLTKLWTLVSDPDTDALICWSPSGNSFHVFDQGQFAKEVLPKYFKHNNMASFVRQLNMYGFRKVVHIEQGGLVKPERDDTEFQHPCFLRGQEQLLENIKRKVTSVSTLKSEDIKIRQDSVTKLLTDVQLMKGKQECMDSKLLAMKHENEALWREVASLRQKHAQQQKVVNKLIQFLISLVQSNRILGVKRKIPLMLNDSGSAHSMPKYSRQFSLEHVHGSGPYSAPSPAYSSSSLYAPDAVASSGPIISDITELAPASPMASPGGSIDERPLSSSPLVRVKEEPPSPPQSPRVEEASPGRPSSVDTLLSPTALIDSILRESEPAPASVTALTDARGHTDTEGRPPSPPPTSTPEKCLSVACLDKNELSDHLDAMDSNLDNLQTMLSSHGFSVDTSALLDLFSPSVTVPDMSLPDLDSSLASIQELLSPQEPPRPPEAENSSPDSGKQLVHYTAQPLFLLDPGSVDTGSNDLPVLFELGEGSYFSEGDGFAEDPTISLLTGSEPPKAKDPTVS
ETV1, sequence (P50549 whole entry): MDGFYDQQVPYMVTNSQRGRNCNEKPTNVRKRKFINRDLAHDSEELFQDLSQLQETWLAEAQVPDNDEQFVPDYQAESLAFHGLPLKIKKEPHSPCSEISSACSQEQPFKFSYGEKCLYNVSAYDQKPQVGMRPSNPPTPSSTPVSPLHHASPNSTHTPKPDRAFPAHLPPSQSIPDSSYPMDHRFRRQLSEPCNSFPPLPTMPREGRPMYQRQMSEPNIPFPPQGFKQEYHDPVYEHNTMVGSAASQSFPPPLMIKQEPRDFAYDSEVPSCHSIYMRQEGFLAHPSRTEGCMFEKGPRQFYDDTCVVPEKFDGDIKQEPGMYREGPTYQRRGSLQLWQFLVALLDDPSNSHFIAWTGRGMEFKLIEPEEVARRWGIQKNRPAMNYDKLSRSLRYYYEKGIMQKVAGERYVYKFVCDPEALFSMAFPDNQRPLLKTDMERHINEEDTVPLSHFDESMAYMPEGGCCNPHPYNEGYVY

In the case of AATCGA, the binding signal was 1 fold enrichment (6-mer frequency, TF over GST control) in the assay with FLI1; 1.06 fold enrichment (6-mer frequency, TF over GST control) with ELK1; 1.07 fold enrichment (6-mer frequency, TF over GST control) in the assay with GABPA; 1.02 fold enrichment (6-mer frequency, TF over GST control) with ERG; 1.03 fold enrichment (6-mer frequency, TF over GST control) in the assay with ELF1; 1.07 fold enrichment (6-mer frequency, TF over GST control) with SPIB. Besides, the binding signal with ELK3 is 1.12 fold enrichment (6-mer frequency, TF over GST control); with ETV5, 1.05 fold enrichment (6-mer frequency, TF over GST control); in the assay with HSF1, 1.38 fold enrichment (6-mer frequency, TF over GST control); with SPIC, 1.11 fold enrichment (6-mer frequency, TF over GST control); with ELF4, 1.03 fold enrichment (6-mer frequency, TF over GST control); with ELK4 it was 1.03 fold enrichment (6-mer frequency, TF over GST control). The binding signal with ELF3 was 1.11 fold enrichment (6-mer frequency, TF over GST control); with CRX, 1.2 fold enrichment (6-mer frequency, TF over GST control).

For AGTTCT, the binding signal with FLI1 is 1.02 fold enrichment (6-mer frequency, TF over GST control); in the assay with ELK1, 1.15 fold enrichment (6-mer frequency, TF over GST control); with GABPA, 1.11 fold enrichment (6-mer frequency, TF over GST control); with ERG, 1.11 fold enrichment (6-mer frequency, TF over GST control); with ELF1, 1.04 fold enrichment (6-mer frequency, TF over GST control); in the assay with SPI1, 1.14 fold enrichment (6-mer frequency, TF over GST control). Besides, the binding signal with SPIB is 1.2 fold enrichment (6-mer frequency, TF over GST control); with ELK3 it was 1.11 fold enrichment (6-mer frequency, TF over GST control); with FEV, 1.1 fold enrichment (6-mer frequency, TF over GST control); in the assay with ETV5 it was 1.12 fold enrichment (6-mer frequency, TF over GST control); with HSF1, 1.92 fold enrichment (6-mer frequency, TF over GST control); with SPIC it was 1.1 fold enrichment (6-mer frequency, TF over GST control). Also, the binding signal in the assay with ELF4 is 1.13 fold enrichment (6-mer frequency, TF over GST control); with ELK4, 1.2 fold enrichment (6-mer frequency, TF over GST control); in the assay with ELF3 it was 1.17 fold enrichment (6-mer frequency, TF over GST control); in the assay with CRX, 1.19 fold enrichment (6-mer frequency, TF over GST control); in the assay with ETV1, 1.03 fold enrichment (6-mer frequency, TF over GST control).
